The source of these data is PubChem BioAssay AID652104 (National Center for Advancing Translational Sciences (NCATS), 2013).

Screen size: about 410,000 compounds; about 7,200 (1.8%) were called active. Where a call stands in place of a potency, no number is given. Not shown: some 7% with an inconclusive outcome. Many of the other results were omitted from the sample, so actives are more common in it than they were. A number with no mark means an inactive call. Calls come from the whole dose curve; as a rule, active = well fitted activation curve with a large enough effect; inconclusive = small, poorly fitted or top-dose-only effect, or another doubt; inactive = no such curve, though single readings can be large or run the other way.
Potency is the fitted concentration of half-maximal effect.

The nature of this assay: qHTS of TDP-43 Inhibitors. Note: nearly all actives have a fitted effect of over 50% in size. The note with it: TDP-43 expressing yeast growth rescue, BacTiter-Glo, 24 h; series mostly up to 46.1 µM. The gist of the method:
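Luminescence from BacTiter-Glo reports growth of TDP-43-expressing yeast after 24 hr at 30 deg C with compound. Cells were raffinose-pregrown to mid-log, then seeded in galactose medium at OD600=0.02.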
Regarding `Cn1c(=O)sc2cc(NS(=O)(=O)c3ccc(C(C)(C)C)cc3)ccc21`, the Potency result is “inactive”.
With `Cc1ccc(-c2nnc3c4ccccc4c(C)nn23)cc1NC(=O)c1cccc(Br)c1`, the Potency result is “inactive”.
Consider `CC(C)(C)Nc1c(-c2cccs2)nc2ccccn12`, for which the Potency result is “inactive”.
On to `O=C(CSc1nccn1C1CCCC1)Nc1cc(C(F)(F)F)ccc1Cl`, for which the Potency result is “inactive”.
The same measure, in the same setting: in the case of `CCNC(=O)N1CCN(S(=O)(=O)c2ccc3c(c2)OCCCO3)CC1` it was “inactive”; in that of `CCn1c(SCC(=O)Nc2ccc3c(c2)OCCO3)nc2c(c1=O)SC(C)C2` (stereo not given), “inactive”; in that of `O=C1[C@@H]2C(c3cccnc3)=NO[C@@H]2C(=O)N1c1ccc(Cl)cc1Cl`, 35.5 µM (active).
On the same count and under the same terms, the value for `CC(=O)Nc1ccc(NC(=O)COc2ccccc2C(=O)Nc2cccc(Cl)c2Cl)cc1` was “inactive”; that for `CCOC(=O)C1CCCN(C(=O)c2ccc3c(c2)sc2nc(-c4ccc(CC)cc4)cn23)C1` (stereo not given) was “inactive”; that for `CC(C)(C)c1ccc(S(=O)(=O)Nc2ccc(O)c(Sc3nc4ccccc4s3)c2)cc1` was “inactive”.
Same read-out and setting: the value for `CCOC(=O)N1CCN(c2cc(C)c([N+](=O)[O-])cc2F)CC1` was “inactive”; that for `Cc1ccc(N(CC(=O)NCc2ccc(Cl)cc2)S(=O)(=O)N(C)C)cc1` was “inactive”; that for `Cc1ccc2onc(CC(=O)N3CCN(c4ccc(Cl)cc4)CC3)c2c1` was 20 µM (active).
Take `CC1CCCCN1CC(=O)N1CCCc2c1c(=O)oc1ccc(OCc3ccccc3)cc21` (stereo not given): the Potency entry was “inactive”.
On the same count and under the same terms, the value for `Fc1ccc2nc(Nc3nc4c(s3)CCCC4)sc2c1` was 2.24 µM (active); that for `O=C(Cn1ncc2c3ccccc3n(Cc3ccccc3)c2c1=O)NC1CCCCCC1` was “inactive”.
On the same count and under the same terms, the value for `CCCn1c2ccccc2c2cnn(CC(=O)N3CCCC(C(=O)OCC)C3)c(=O)c21` (stereo not given) was “inactive”; that for `CNc1ccc(-c2nc(-c3ccccc3C)no2)cc1[N+](=O)[O-]` was “inactive”.
Same read-out and setting: the value for `COc1cc(OC)c(NC(=O)c2nc(-c3ccncc3)no2)cc1Cl` was “inactive”.
For `Cc1cc(C)cc(-n2c(SCC(=O)NCC3CCCO3)nc3c([nH]c4ccccc43)c2=O)c1` (stereo not given), the Potency entry was “inactive”.
The same measure, in the same setting: in the case of `Cc1ccc(Cl)cc1N(C)C(=O)Cn1nc(Cc2cccnc2)c2ccccc2c1=O` it was “inactive”.
Same read-out and setting: the value for `O=C(c1ccc(C(F)(F)F)cc1)N1CCC(c2nc(-c3ccc(S(=O)(=O)N4CCCC4)cc3)no2)CC1` was “inactive”.
With `COC(C[C@H](O)CC(=O)[C@@H](C)OCc1ccccc1)OC`, the Potency entry was “inactive”.
On to `CCN(CCCNC(=O)c1cc2c(=O)n(CC)c3ccccc3c2s1)Cc1ccccc1`, for which the Potency entry is “inactive”.
As to `CC1CC(=S)Nc2ccccc2N1Cc1ccccc1` (stereo not given), the Potency is 14.1 µM (active).
Take `COc1ccc(C2c3c(oc4ccccc4c3=O)C(=O)N2Cc2ccc3c(c2)OCO3)cc1` (stereo not given): the Potency result is “inactive”.
Same read-out and setting: in the case of `COc1ccc(OC)c(-c2csc(-c3c(N)c(C(=O)c4ccccc4)n4ccccc34)n2)c1` it was “inactive”; in that of `COc1ccc2c(Sc3ccc(C)cc3)c(C(=O)NC(C)c3ccccc3)[nH]c2c1` (stereo not given), “inactive”.
Take `CCC1CCCCN1C(=S)NC(=O)c1ccco1` (stereo not given): the Potency entry is “inactive”.
In the case of `COc1ccc(CC(=O)NCCc2sc3nc(-c4ccc(OC)cc4)nn3c2C)cc1`, the Potency result is “inactive”.
Same read-out and setting: in the case of `CCOC(=O)c1ccc(N2C(=O)CC(Sc3nc(O)c(CC)c(=O)[nH]3)C2=O)cc1` (stereo not given) it was “inactive”; in that of `CC(C)c1cccc(C(C)C)c1Nc1cn[nH]c1`, 3.98 µM (active); in that of `O=C(COC(=O)c1ccccc1Br)Nc1nnc(-c2ccccc2)o1`, 22.4 µM (active).
`CCN1CCN(C2CCCCC2NS(=O)(=O)c2ccc(Cl)cc2)CC1` (stereo not given): the Potency entry was “inactive”.
For the compound `CC(C)Oc1ccc(CNC(=O)C2CCN(c3nc4ccccc4n(C)c3=O)CC2)cc1`, the Potency result was “inactive”.
On the same count and under the same terms, in the case of `COc1ccc(N2CCN(Cc3nc4c(c(=O)[nH]c(=O)n4C)n3Cc3ccc(Cl)cc3)CC2)cc1` it was “inactive”.
On the same count and under the same terms, in the case of `Cc1cn(C)c(CC(=O)NCc2ccccc2)c1C(=O)O` it was “inactive”.
The same measure, in the same setting: the value for `CCN1CCN(c2ncc3c(n2)CC(c2ccccc2O)CC3=O)CC1` (stereo not given) was “inactive”; that for `CC(=O)Nc1cc(C(=O)NCc2ccc(F)cc2Cl)ccc1Sc1ccc(Cl)cc1` was 11.2 µM (active).
With `CN(O)C(=S)c1ccccc1`, the Potency was 3.55 µM (active).
Regarding `Cc1cc2c(cc1C)C(c1cccc(OC(C)C)c1)CC(=O)N2` (stereo not given), the Potency result was “inactive”.
Take `CCOc1ccc(N(Cc2ccccc2)C(=O)c2nc(S(C)(=O)=O)ncc2Cl)cc1`: the Potency is 17.8 µM (active).
On the same count and under the same terms, the value for `O=C(Nc1ccccc1N1CCCCC1)c1cccc(F)c1` was 12.6 µM (active); that for `CCN(CCCNC(=O)Cn1ncc2c3ccccc3n(C)c2c1=O)Cc1ccccc1` was “inactive”; that for `Cc1cc(Br)ccc1NC(=O)Cn1cnc2sc(C)c(S(=O)(=O)N3CCN(C)CC3)c2c1=O` was “inactive”.
With `CCOc1ccc(NC(=O)c2cnn(-c3ccccc3)c2-n2cccc2)cc1`, the growth rescue (activation) is -9.72% [at 9.22 µM].
Consider `Brc1cccc(-c2nnn3c2nc(NC2CCCCC2)c2ccccc23)c1`, for which the Potency entry was “inactive”.
Still for that read-out and setting: the value for `CSc1ccccc1NC(=O)CCS(=O)(=O)c1nc(-c2cccs2)cc(C(F)(F)F)n1` was “inactive”; that for `CCNC(=O)c1cnn(-c2ccccc2)c1-c1ccccc1` was “inactive”.
`Cc1ccc(-c2ccc(CN3C(C(C)C)C(=O)N(Cc4cn(CCC5OCCO5)nn4)CCS3(=O)=O)cc2)cc1` (stereo not given): the Potency is 31.6 µM (active).
Still for that read-out and setting: in the case of `CCOC(=O)c1cc(-c2ccc(OC)c(S(=O)(=O)Nc3ccc(OC)cc3OC)c2)on1` it was “inactive”; in that of `C[C@@H](Nc1nc(-c2ccccc2)nc2c1oc1ccccc12)C(=O)O`, “inactive”; in that of `CCC(=O)N1CCc2cc(Br)cc(S(=O)(=O)CCC(=O)NCc3ccccc3OC)c21`, “inactive”.
For `COc1cc2c(cc1OC)C(c1cccc([N+](=O)[O-])c1)=NCC2`, the Potency result is “inactive”.
Still for that read-out and setting: the value for `COc1cccc(C(=O)c2sc3nc(-c4ccccc4)cc(C(F)(F)F)c3c2N)c1` was “inactive”; that for `O=C(NCc1ccc(Cl)cc1)c1cc2c(nc3sccn32)s1` was “inactive”; that for `Cc1ccc(Nc2c(-c3ccc(Cl)cc3)nc3sccn23)c(C)c1` was 25.1 µM (active).
The same measure, in the same setting: the value for `CCOCCCNC(=O)c1c(NC(=O)Cc2coc3c(C)c(C)ccc23)sc2c1CCC2` was “inactive”; that for `CCOc1cc(/C=C2\SC(N3CCCC(C)C3)=NC2=O)ccc1O` (stereo not given) was “inactive”; that for `CS(=O)(=O)N(CC(=O)Nc1ccc(Cl)c(Cl)c1)C1CCCCC1` was 15.8 µM (active).
In the case of `COc1ccccc1CNC(=O)NCc1noc2ccc(C)cc12`, the Potency result was “inactive”.
The same measure, in the same setting: in the case of `Cc1c(CCNC(=O)c2ccc(C(F)(F)F)cc2)sc2nc(-c3ccc(F)cc3)nn12` it was “inactive”; in that of `CCCC(=O)Nc1ccc(NC(=O)c2sc3ccccc3c2Cl)cc1`, “inactive”.
In the case of `COc1cccc(NC(=O)CN(C)C(=O)c2cc(Cl)nc3ccccc23)c1`, the Potency entry is “inactive”.
As to `O=C(CSc1nc2nccnc2c(=O)n1CCc1c[nH]c2ccccc12)Nc1ccccc1F`, the Potency entry was “inactive”.
As to `C=Cc1ccc(Cn2c(C(=O)OC)cc3sc(C)cc32)cc1`, the Potency result is “inactive”.
As to `COc1cc([N+](=O)[O-])ccc1NC(=O)COC(=O)CCOc1ccc(C)cc1`, the Potency was 17.8 µM (active).
The same measure, in the same setting: the value for `COc1ccc([N+](=O)[O-])cc1NCC(=O)c1ccc(C)cc1` was “inactive”; that for `COc1ccccc1NC(=O)CCC(=O)N1CC(C)Oc2ccc(C)cc21` (stereo not given) was “inactive”.
Same read-out and setting: the value for `CCc1ccc2ncc3c(-c4ccc(C)cc4)nn(CC(=O)NCc4ccccc4)c3c2c1` was “inactive”; that for `N/C(=N\OC(=O)CCC1CCCCC1)c1ccccn1` was 8.91 µM (active).
The same measure, in the same setting: in the case of `COc1cccc(C(=O)NC(=O)Nc2ccc(-c3cc(C(F)(F)F)nn3-c3ccccc3)cc2)c1` it was “inactive”.
On to `COc1ccc([C@H]2CC(=O)C=C(c3ccc(OC(F)(F)F)cc3)C2)cc1OC`, for which the Potency is 14.1 µM (active).
Same read-out and setting: in the case of `Cc1c(NC(=S)NC(=O)CCc2ccccc2)c(=O)n(-c2ccccc2)n1C` it was “inactive”; in that of `Cc1nc(-c2ccc(F)cc2)c(CC(=O)N2CCN(S(=O)(=O)c3ccc(F)cc3)CC2)s1`, “inactive”; in that of `CCOc1ccc(-n2c(C)nc3c(cnn3-c3ccc(C)cc3)c2=O)cc1`, “inactive”.
As for `Cc1cc(NC(=O)C2CCC(CNS(=O)(=O)c3ccc(Br)s3)CC2)ccc1Br` (stereo not given), the Potency result is “inactive”.
The same measure, in the same setting: in the case of `CCC(Sc1nnc(-c2ccc(OC)cc2)c(-c2ccc(OC)cc2)n1)C(=O)NC1CCCCC1` (stereo not given) it was “inactive”.
In the case of `CC(C)Oc1cc(F)ccc1-c1cc(C(=O)Nc2ccc(F)cc2)[nH]n1`, the Potency result was “inactive”.
Same read-out and setting: the value for `CCCCCNC(=O)C(c1ccc(OC)cc1)n1c(=O)c(-c2ccccc2)nc2ccccc21` (stereo not given) was “inactive”; that for `NC(=O)c1sc2nc3c(c(-c4ccccc4)c2c1N)CCC3` was 28.2 µM (active); that for `COc1cc(NC(=O)c2nn(-c3ccc(C)cc3)c(=O)c3c2c2ccccc2n3C)cc(OC)c1OC` was “inactive”.
On the same count and under the same terms, in the case of `COc1ccc(N2CCN(c3cc(C)nc4nncn34)CC2)cc1` it was “inactive”.
Take `CCCCCC(O)c1cccc(OCc2ccc3ccccc3n2)c1` (stereo not given): the Potency is 12.6 µM (active).
Same read-out and setting: in the case of `NC(=O)C1CCN(C(=O)c2ccc(F)c(S(=O)(=O)N3CCOCC3)c2)CC1` it was “inactive”; in that of `Cc1ccc(C(=O)N2CCc3cc(CNC(=O)c4ccc(Br)cc4)ccc32)cc1`, “inactive”.
Still for that read-out and setting: the value for `CCOC(=O)c1cnc(SCC(=O)Nc2cccc(OC)c2)nc1N` was “inactive”; that for `COc1cccc(N2C(=O)CC(N3CCN(S(=O)(=O)c4ccccc4)CC3)C2=O)c1` (stereo not given) was “inactive”.
On to `CCCCNC(=O)c1ccc2c(c1)NC(=O)C(C(C)C)N2` (stereo not given), for which the Potency entry is “inactive”.
Same read-out and setting: in the case of `CCCOc1ccc(C2c3c(-c4ccccc4O)n[nH]c3C(=O)N2Cc2cccnc2)cc1` (stereo not given) it was “inactive”.
As for `CC(Cc1cccs1)NC(=O)c1cccc(Cl)c1` (stereo not given), the growth rescue (activation) was -15.2% [at 0.397 µM].
For `CC1(c2nnc(-c3ccncc3)o2)CC(c2cccnc2)=NO1` (stereo not given), the Potency result is “inactive”.
The same measure, in the same setting: in the case of `Cc1ccccc1Nc1nc(N)nc(COC(=O)CCC(=O)c2ccc(F)cc2)n1` it was “inactive”; in that of `O=S(=O)(c1ccc(Br)cc1)c1nnn2c1nc(N1CCOCC1)c1sccc12`, “inactive”.
For `CCn1c(COc2ccc(OC)cc2)nnc1SCC(=O)Nc1cc(OC)ccc1OC`, the Potency was 17.8 µM (active).
On the same count and under the same terms, the value for `CC(C)(C)c1ccc(OCC(=O)N2CCC(c3nc4ccccc4s3)CC2)cc1` was “inactive”; that for `Cc1cc([N+](=O)[O-])c(NC2CCCCC2)c([N+](=O)[O-])c1` was 35.5 µM (active).
In the case of `CCc1ccc(C(=O)NNC(=O)C2CCN(c3ncnc4sc(C)c(C)c34)CC2)cc1`, the Potency result is “inactive”.
For the compound `NC(=O)Nc1ccc(C(=O)OCC(=O)NC2CCCc3ccccc32)cc1` (stereo not given), the Potency result is “inactive”.
Same read-out and setting: the value for `COc1ccc(Nc2cc(Cl)ccc2C(=O)O)cn1` was 10 µM (active).
